Screening data as filed in PubChem.
HTR5A inv ctr – counter-screen for OPRM1-OPRD1 inverse agonists: human HTR5A inverse agonism. P47898. HTR5A cell line, luminescence. inhibition, % at 9.3 µM. 0.083% of 340,000 active. AID 504634; in the data active = inhibition mostly above about 23%, no sharp cut-off; inactive = mostly below about 18%;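 also: 0% = cells with DMSO and 100% = no-cell wells with DMSO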
MOR-DOR ag – OPRM1-OPRD1 heterodimerization agonism | cells, luminescence | 0.3% of 340,000 active | activation, % at 9.3 µM | AID 504326 | P35372+P41143; in the data active = activation above about 18%;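 also: 0% = vehicle-treated cells and 100% = reference agonist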
Target sequence (P35372 whole entry, looked up): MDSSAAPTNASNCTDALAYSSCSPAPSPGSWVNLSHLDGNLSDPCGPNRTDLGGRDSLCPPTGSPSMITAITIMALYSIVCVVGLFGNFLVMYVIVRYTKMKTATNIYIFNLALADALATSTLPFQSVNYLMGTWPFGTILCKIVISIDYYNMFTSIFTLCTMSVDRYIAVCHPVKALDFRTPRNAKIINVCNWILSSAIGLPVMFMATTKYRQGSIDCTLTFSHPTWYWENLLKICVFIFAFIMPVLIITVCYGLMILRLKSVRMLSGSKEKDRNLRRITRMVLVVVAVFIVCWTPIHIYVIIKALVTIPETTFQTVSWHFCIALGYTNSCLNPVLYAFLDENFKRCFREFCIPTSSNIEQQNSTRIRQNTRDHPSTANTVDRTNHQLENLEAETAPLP
Target sequence (P41143 whole entry, looked up): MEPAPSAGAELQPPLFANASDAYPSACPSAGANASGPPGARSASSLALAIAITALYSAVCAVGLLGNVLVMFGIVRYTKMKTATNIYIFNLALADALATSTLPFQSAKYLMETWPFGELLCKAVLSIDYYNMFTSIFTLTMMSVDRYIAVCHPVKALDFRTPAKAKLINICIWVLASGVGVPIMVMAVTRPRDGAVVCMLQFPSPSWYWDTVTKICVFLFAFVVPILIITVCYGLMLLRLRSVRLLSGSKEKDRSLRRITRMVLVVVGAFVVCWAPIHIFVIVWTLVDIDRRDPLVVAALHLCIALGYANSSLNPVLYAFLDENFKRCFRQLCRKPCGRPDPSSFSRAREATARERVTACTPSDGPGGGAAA
MOR-DOR inv ag – inverse agonist of human OPRM1-OPRD1 heterodimerization | P35372+P41143 | cell-based MOR-DOR heterodimer luminescence, inverse agonism | inhibition, % at 9.3 µM | 0.21% of 340,000 active | AID 504357; in the data active = inhibition above about 22%, passing the limit was not always enough;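 also: 0% = cells with DMSO and 100% = wells without cells with DMSO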
HTR5A ag – activates human HTR5A in OPRM1-OPRD1 agonist counter-screen; P47898; HTR5A agonist assay, luminescence, cell-based; activation, % at 9.3 µM; 0.61% of 340,000 active; in the data active = activation mostly above about 9.5%, no sharp cut-off; inactive = mostly below about 7.6%;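 also: 0% = cells with vehicle only and 100% = reference agonist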
Numbers without * were called inactive. Compounds with a hit are over-represented: about 1.1% of the library has one in this group of screens.

SMILES | HTR5A inv ctr | MOR-DOR ag | MOR-DOR inv ag | HTR5A ag
CC(CCc1ccccc1)NC(=O)CCNS(=O)(=O)c1ccccc1C(F)(F)F (configuration not stated) | 7 | 1 | -3 | 8
Cc1ccc2c(c1)C(CCN)C(=O)N2Cc1ccccc1 (configuration not stated) | 57* | -11 | 65* | -21
COc1ccc(NC(=O)COc2cccc3c2OC(C)(C)C3)c(OC)c1 | -52 | 0 | 3 | 13*
CCN1/C(=C/c2ccc3ccccc3[n+]2CC)C=Cc2ccccc21 | 43* | -6 | 32 | -12
O=C(COc1cccc(Br)c1)N/N=C1\CCCc2ccccc21 | 3 | 0 | 3 | 14*
CC1=[N+](C)c2ccc3ccccc3c2C1(C)C | -37 | 9 | -69 | 13*
C=CCC[C@@H](Cc1ccc(F)cc1)C(=O)OC[C@@H]1CCCN1C(=O)[C@@H](CC=C)CC(=O)N[C@@H](CO)Cc1ccccc1 | 10 | 9 | -55 | -3
C=CCC1(CC=C)CCCN1C(=O)c1cc(COc2ccc(C)nc2)on1 | -13 | 1 | -3 | 3
O=C1c2ccccc2/C(=C\C#Cc2ccccn2)N1c1ccccc1 | -31 | 6 | -31 | 5
O=C(Nc1ccccc1F)c1ccc(CNS(=O)(=O)c2cccc(C(F)(F)F)c2)cc1 | -29 | 6 | -26 | 12*
CCOC(=O)c1c(C)[nH]c(C(=O)OCc2ccccc2F)c1C | -15 | 10 | -70 | 10
CCOC(=O)C1CCCN(C(=O)C2c3ccccc3Oc3ccccc32)C1 (configuration not stated) | 14 | 0 | 2 | 12*
CCCNCC1C(Oc2ccc(Cl)cc2Cl)C(=O)N1c1cccc(C)c1C (configuration not stated) | -12 | 12 | -63 | 4
Cc1onc(C(=O)N2CCN(C(c3ccccc3)c3ccccc3)CC2)c1[N+](=O)[O-] | -33 | 16 | -81 | 13*
COc1cccc(CNC(=O)C(=O)NCC2CCCO2)c1 (configuration not stated) | -30 | 2 | -11 | 14*
Cc1ncc(CO)c2c1Oc1nc(-c3ccccc3F)nc(SCC(=O)N(C)c3ccccc3)c1C2 | -5 | 20* | -103 | 12*
C#CNC(=O)C1(CC=C)CCNCC1 | -13 | 0 | 2 | 3
COc1ccc(C(=O)C(CCC(CNC(C)(C)C)C(=O)c2ccc(OC)cc2)CNC(C)(C)C)cc1 (configuration not stated) | -38 | 1 | -8 | 13*
O=C1C(Cl)=C(N2CCC(C(=O)O)CC2)C(=O)c2ccccc21 | 0 | 4 | -22 | -1
CCOC(=O)C1CCCN(C(=O)COc2ccc(C(=O)c3ccccc3)cc2)C1 (configuration not stated) | 2 | -1 | 4 | 0
COc1ccc2sc(-c3ccc(S(C)(=O)=O)cc3)c(C#CCO)c2c1 | -30 | 6 | -33 | 12
COc1ccc2oc(C(=O)CCC(=O)O)c(N)c2c1 | 19 | 2 | -9 | 0
Cc1cc(NC(=S)N(Cc2ccc(Br)cc2)Cc2ccc(C(=O)O)cc2)ccc1Cl | -34 | -2 | 11 | 12*
CC(=O)c1c(C)n(CC(=O)NCc2ccco2)c2ccccc12 | 9 | 1 | -3 | 9.8*
CCCCOc1cccc(C2C(C(=O)c3ccc(C)o3)=C(O)C(=O)N2Cc2ccco2)c1 (configuration not stated) | -47 | -1 | 6 | 13*
SMILES | HTR5A inv ctr | MOR-DOR ag | MOR-DOR inv ag | HTR5A ag
N#Cc1ccc(CN2CCN(C(=O)c3ccc(S(=O)(=O)NCc4ccco4)cc3)CC2)cc1 | -42 | 0 | -2 | 12*
Cc1cc2ccccc2n1CCNC(=O)COc1ccccc1 | -28 | 31* | -170 | 1
C/C(=N/NS(=O)(=O)c1ccc(F)cc1)c1ccncc1 | -8 | 0 | -2 | 11*
Cc1ccc2c(c1)COc1c3ccc(C(=O)N[C@@H](C)CO)cc3nn1-2 | -14 | -2 | 9 | 14*
CC(=O)n1cc(/C=N/NC(=O)c2ccccc2O)c2ccccc21 | 7 | -2 | 9 | -2
O=C(COC(=O)c1ccc(Cl)nc1)Nc1nnc(-c2ccccc2)o1 | 10 | -3 | 15 | -4
Cc1ccccc1-n1c(=O)c2ccccc2n(CC(=O)NCc2ccco2)c1=O | 11 | -1 | 7 | 1
Cn1cc(/C=N/NC(=O)c2ccccc2O)c2ccccc21 | -35 | -4 | 22 | 10*
COCC(C)n1c(SCC(=O)Nc2c(C)n(C)n(-c3ccccc3)c2=O)nc2ccccc2c1=O (configuration not stated) | 16 | -1 | 4 | -6
CCOc1ccc(Cn2nnc(C(=O)Nc3cc(C)cc(C)c3)c2N)cc1 | -31 | 6 | -30 | 12*
CC(=O)NC1C(=O)N(Cc2ccccc2)c2ccc(Br)cc21 (configuration not stated) | -1 | -3 | 14 | 0
CCN(CC(=O)NCc1ccc(F)cc1)C(=O)Cc1ccc(OC)cc1 | -5 | 0 | -2 | -2
S=c1[nH]c(-c2ccccc2)cs1 | -25 | 4 | -20 | 10*
CCc1ccc(-c2nc(CS(=O)CC(=O)NCCCN3CCOCC3)c(C)o2)cc1 (configuration not stated) | -17 | -3 | 18 | 2
Cc1cccc(NC(=S)N(Cc2ccc(Br)cc2)Cc2ccc(C(=O)O)cc2)c1 | 8 | -2 | 13 | -3
Cc1ccc(NC(=O)CNCc2ccccc2)c(Br)c1 | 0 | 4 | -17 | 0
CC(=O)Nc1ccc(/C(C)=N/NS(=O)(=O)c2ccc(C)cc2)cc1 | -55 | -1 | 6 | 2
COc1cc2c(-c3ccc4[nH]ccc4c3)c(-c3ccc(C#N)cc3)oc(=O)c2cc1OC | -16 | -2 | 9 | 6
O=Cc1cn(-c2ccccc2)nc1-c1ccc(F)cc1 | -6 | 9 | -47 | 2
Cn1c(=O)c2c(ncn2Cc2ccc(Cl)cc2)n(C)c1=O | -21 | -2 | 12 | 8.0*
CCCCSCCCNC(=O)C1CCC(CNS(=O)(=O)c2ccccc2)CC1 (configuration not stated) | -49 | 2 | -11 | 12*
O=C1C(Nc2ccccc2)=CC(c2ccc(O)cc2)N1c1ccccc1 (configuration not stated) | 0 | -3 | 14 | 13*
Cc1ccc(N=C2C(=O)Nc3ccc(C)c(Br)c32)cc1 | 28 | -13 | 67* | -8
O=C(OCC(=O)N1CCOCC1)c1cc2ccccc2oc1=O | -6 | -4 | 16 | -5
c1ccc(-c2cnn3nnnc3n2)cc1 | -26 | 1 | -4 | 12*
SMILES | HTR5A inv ctr | MOR-DOR ag | MOR-DOR inv ag | HTR5A ag
CC1CC(=O)c2c(cc3c(-c4c(O)cc(O)c5c(O)c6c(cc45)OC(C)CC6=O)c(O)cc(O)c3c2O)O1 (configuration not stated) | 13 | 82* | -412 | 17*
O=C(NC(=S)Nc1c(Cl)ccc2nsnc12)c1ccccc1F | -7 | -1 | 7 | 10*
COCC(C)n1c(C)cc(C(=O)COC(=O)C2=NN(c3ccccc3)C(=O)CC2)c1C (configuration not stated) | 3 | -3 | 12 | -1
CC(=O)C1=C(O)C(=O)N(Cc2cccnc2)C1c1ccc(Cl)cc1Cl (configuration not stated) | -39 | 0 | -1 | 12*
CC(=NNS(=O)(=O)c1ccc([N+](=O)[O-])cc1)c1ccc(C)cc1 | -44 | 0 | 0 | 11*
Cc1ccc2nsnc2c1NC(=S)NC(=O)c1ccco1 | 4 | -1 | 8 | -2
